Consider 55 compounds from ChEMBL document CHEMBL4303097 (2020).

Over roughly 1,500 compounds, “Inhibition index” has its median near 0.17; the highest 2% begin near 1.3. For the sample, the highest values were picked, then their nearest neighbours and some compounds at random.

The test system of this test is SARS-CoV-2. Nature of the test: Inhibition of cell viability relative to arbidol control (inhibition index > 1 indicates higher activity) measured by fluorescence (OD590nm) in Vero E6 cells infected with SARS-CoV-2 (strain BavPat1) at MOI 0.002 after 72hrs. The test is classed as functional, Chlorocebus sabaeus, Vero C1008.
As to `CCCCc1oc2ccccc2c1C(=O)c1cc(I)c(OCCN(CC)CC)c(I)c1.Cl` [AMIODARONE HYDROCHLORIDE], the Inhibition index is -0.1051.

In turn, `CN(C)CCc1c[nH]c2ccc(Cn3cncn3)cc12.O=C(O)c1ccccc1` [RIZATRIPTAN BENZOATE] came in with an Inhibition index of 0.7991.

`COCC1=C(C(=O)OC(C)OC(=O)OC(C)C)N2C(=O)[C@@H](NC(=O)/C(=N\OC)c3csc(N)n3)[C@H]2SC1` (stereo not given in full) [CEFPODOXIME PROXETIL] showed an Inhibition index of 0.5603.

The compound `C[C@]12C=CC(=O)C=C1CC[C@@H]1[C@@H]2[C@@H](O)C[C@@]2(C)[C@H]1CC[C@]2(O)C(=O)CO` [PREDNISOLONE] came in with an Inhibition index of 0.3132.

Compound `CC1(C)S[C@@H]2[C@H](NC(=O)[C@H](NC(=O)N3CCNC3=O)c3ccccc3)C(=O)N2[C@H]1C(=O)[O-].[Na+]` [AZLOCILLIN SODIUM] showed an Inhibition index of 0.01854.

Regarding `CCCCOc1ccc(OCCCN2CCOCC2)cc1.Cl` [PRAMOXINE HYDROCHLORIDE], the Inhibition index was 0.1376.

On to `CC[C@@H]([C@H](C)O)n1ncn(-c2ccc(N3CCN(c4ccc(OC[C@@H]5CO[C@@](Cn6cncn6)(c6ccc(F)cc6F)C5)cc4)CC3)cc2)c1=O.O`, for which the Inhibition index came out at 0.639.

On to `C=CCc1ccccc1OCC(O)CNC(C)C.Cl` (stereo not given) [ALPRENOLOL HYDROCHLORIDE], for which the Inhibition index was 0.02886.

Compound `CCN(CC)CCCC(C)Nc1ccnc2cc(Cl)ccc12.O=P(O)(O)O.O=P(O)(O)O` (stereo not given) [CHLOROQUINE PHOSPHATE] had an Inhibition index of 1.351.

The compound `CCCCC(=O)O[C@H]1CC[C@H]2[C@@H]3CCc4cc(O)ccc4[C@H]3CC[C@]12C` [ESTRADIOL VALERATE] had an Inhibition index of -0.4279.

For `CNC1(C)C2CCC(C2)C1(C)C.Cl` (stereo not given) [MECAMYLAMINE HYDROCHLORIDE], the Inhibition index is reported as 0.674.

Consider `CCOc1ccc2ccccc2c1C(=O)N[C@@H]1C(=O)N2[C@@H]1SC(C)(C)[C@@H]2C(=O)[O-].O.[Na+]` [NAFCILLIN SODIUM], for which the Inhibition index is given as 0.3633.

`CC[C@H]1OC(=O)[C@H](C)[C@@H](O[C@H]2C[C@@](C)(OC)[C@@H](O)[C@H](C)O2)[C@H](C)[C@@H](O[C@@H]2O[C@H](C)C[C@H](N(C)C)[C@H]2O)[C@](C)(O)C[C@@H](C)[C@@H]2N[C@@H](COCCOC)O[C@H]([C@H]2C)[C@]1(C)O` [DIRITHROMYCIN] registered an Inhibition index of 0.105.

`CO[C@@H]1[C@@H](O[C@@H]2O[C@H](C)[C@@H](O[C@H]3C[C@@](C)(O)[C@@H](O)[C@H](C)O3)[C@H](N(C)C)[C@H]2O)[C@@H](CC=O)C[C@@H](C)[C@@H](O[C@H]2CC[C@H](N(C)C)[C@@H](C)O2)/C=C/C=C/C[C@@H](C)OC(=O)C[C@H]1OC(C)=O` showed an Inhibition index of 1.276.

Regarding `O=C1CN(/N=C/c2ccc(-c3ccc([N+](=O)[O-])cc3)o2)C(=O)[N-]1.[Na+]` [DANTROLENE SODIUM], the Inhibition index was 0.3986.

For the compound `C=CCOc1ccccc1OCC(O)CNC(C)C.Cl` (stereo not given) [OXPRENOLOL HYDROCHLORIDE], the Inhibition index is 1.632.

For `C[C@]12CCC(=O)C=C1C=C[C@@H]1[C@@H]2CC[C@@]2(C)[C@H]1CC[C@@]2(O)CCC(=O)[O-].[K+]` [CANRENOATE POTASSIUM], the Inhibition index came out at 0.2042.

For `Cl.NCCc1ccc(O)c(O)c1` [DOPAMINE HYDROCHLORIDE], the Inhibition index is on record as 1.056.

Regarding `COc1c(-c2ccc3cc(NS(C)(=O)=O)ccc3c2)cc(-n2ccc(=O)[nH]c2=O)cc1C(C)(C)C` [DASABUVIR], the Inhibition index is 0.184.

Compound `O=C(O[C@H]1C[N+]2(CCCOc3ccccc3)CCC1CC2)C(O)(c1cccs1)c1cccs1.[Br-]` [ACLIDINIUM BROMIDE] came in with an Inhibition index of 0.1807.

The compound `Cc1nccn1CC1CCc2c(c3ccccc3n2C)C1=O.Cl` (stereo not given) displayed an Inhibition index of 1.665.

Compound `CCC(=O)OC(OP(=O)(CCCCc1ccccc1)CC(=O)N1C[C@H](C2CCCCC2)C[C@H]1C(=O)O)C(C)C` (stereo not given in full) yielded an Inhibition index of 1.038.

The compound `C[C@]12CC[C@H]3C(=CCc4cc(O)ccc43)[C@@H]1CCC2=O` [EQUILIN] yielded an Inhibition index of 1.282.

`CC(CCc1ccccc1)NC(C)C(O)c1ccc(O)cc1` (stereo not given) [NYLIDRIN] gave an Inhibition index of 1.263.

In turn, `Cc1cc(O)c(C(=O)N[C@@H](C(=O)N[C@@H]2C(=O)N3C(C(=O)O)=C(CSc4nnnn4C)CS[C@H]23)c2ccc(O)cc2)cn1` [CEFPIRAMIDE] came in with an Inhibition index of 0.7171.

`CCOC(=O)C(C)(N)Cc1cc(I)c(Oc2cc(I)c(O)c(I)c2)c(I)c1.Cl` (stereo not given) came in with an Inhibition index of 0.3664.

As to `N[C@H]1CONC1=O` [LEVCYCLOSERINE], the Inhibition index came to 1.42.

`COc1ccc(C[C@@H]2c3cc(OC)c(OC)cc3CC[N@+]2(C)CCC(=O)OCCCCCOC(=O)CC[N@@+]2(C)CCc3cc(OC)c(OC)cc3[C@H]2Cc2ccc(OC)c(OC)c2)cc1OC.O=S(=O)([O-])c1ccccc1.O=S(=O)([O-])c1ccccc1` [CISATRACURIUM BESYLATE] came in with an Inhibition index of 1.338.

Compound `CN(C)CCC(c1ccccc1)c1ccccn1.O=C(O)/C=C\C(=O)O` (stereo not given) [PHENIRAMINE MALEATE] registered an Inhibition index of 0.01395.

In turn, `C[C@]12CC[C@H](O)CC1=CC[C@@H]1[C@@H]2CC[C@]2(C)C(=O)CC[C@@H]12` [PRASTERONE] registered an Inhibition index of 0.9295.

The compound `Nc1c2ccccc2nc2ccccc12` [AMINACRINE] displayed an Inhibition index of -0.2464.

`COc1ccc(-c2noc(CC(=O)O)c2-c2ccc(OC)cc2)cc1` [MOFEZOLAC] returned an Inhibition index of 0.1442.

Compound `COc1cc(NC(C)CCCN)c2ncccc2c1.O=P(O)(O)O.O=P(O)(O)O` (stereo not given) [PRIMAQUINE PHOSPHATE] registered an Inhibition index of 0.6817.

The compound `C[C@]12C/C(=C\O)C(=O)C[C@@H]1CC[C@@H]1[C@@H]2CC[C@@]2(C)[C@H]1CC[C@]2(C)O` displayed an Inhibition index of 1.738.

`CC[C@H]1OC(=O)[C@H](C)[C@@H](O[C@H]2C[C@@](C)(OC)[C@@H](O)[C@H](C)O2)[C@H](C)[C@@H](O[C@@H]2O[C@H](C)C[C@H](N(C)C)[C@H]2O)[C@](C)(O)C[C@@H](C)C(=O)[C@H](C)[C@@H](O)[C@]1(C)O` [ERYTHROMYCIN]: the Inhibition index was 0.0005254.

`C/C(=C(\CCOC(=O)c1ccccc1)SS/C(CCOC(=O)c1ccccc1)=C(\C)N(C=O)Cc1cnc(C)nc1N)N(C=O)Cc1cnc(C)nc1N` came in with an Inhibition index of 1.055.

As for `Cl.N=C(N)NC(=N)NCCc1ccccc1` [PHENFORMIN HYDROCHLORIDE], the Inhibition index is -0.07157.

For the compound `Brc1c(NC2=NCCN2)ccc2nccnc12.O=C(O)C(O)C(O)C(=O)O`, the Inhibition index is 0.355.

The compound `CCCC1O[C@@H]2C[C@H]3[C@@H]4CCC5=CC(=O)C=C[C@]5(C)[C@H]4[C@@H](O)C[C@]3(C)[C@]2(C(=O)CO)O1` (stereo not given in full) [BUDESONIDE] showed an Inhibition index of 0.726.

As to `Cc1cc(C(C)(C)C)c(O)c(C)c1CC1=NCCN1.Cl` [OXYMETAZOLINE HYDROCHLORIDE], the Inhibition index was found to be 0.08485.

For `CC(C(=O)[O-])c1cccc(Oc2ccccc2)c1.CC(C(=O)[O-])c1cccc(Oc2ccccc2)c1.O.O.[Ca+2]` (stereo not given) [FENOPROFEN CALCIUM], the Inhibition index is recorded as 0.03953.

`O=C(O)Cc1ccccc1Oc1ccc(Cl)cc1Cl` [FENCLOFENAC] gave an Inhibition index of 0.3257.

`NC12CC3CC(CC(C3)C1)C2.NC12CC3CC(CC(C3)C1)C2.O=C(O)/C=C\C(=O)O` had an Inhibition index of 0.02174.

The compound `C[C@@H]1C[C@H]2[C@@H]3C[C@H](F)C4=CC(=O)C=C[C@]4(C)[C@@]3(Cl)[C@@H](O)C[C@]2(C)[C@H]1C(=O)COC(=O)C(C)(C)C` [CLOCORTOLONE PIVALATE] gave an Inhibition index of 0.111.

Compound `CC(C)NCC(O)COc1ccc(CCOCC2CC2)cc1.Cl` (stereo not given) [BETAXOLOL HYDROCHLORIDE] came in with an Inhibition index of 0.6286.

As for `CCc1ccc(C(=O)C(C)CN2CCCCC2)cc1.Cl` (stereo not given), the Inhibition index is given as 1.254.

`CN1C[C@H](CNC(=O)OCc2ccccc2)C[C@@H]2c3cccc4c3c(cn4C)C[C@H]21` [METERGOLINE] yielded an Inhibition index of -0.1165.

`CCCSS/C(CCO)=C(\C)N(C=O)Cc1cnc(C)nc1N` showed an Inhibition index of 0.2056.

As for `CN(C)N=Nc1[nH]cnc1C(N)=O`, the Inhibition index is given as -0.0106.

Regarding `Cc1ccc(C(=O)C(C)CN2CCCCC2)cc1.Cl` (stereo not given) [TOLPERISONE HYDROCHLORIDE], the Inhibition index is 1.172.

`CC(=O)S[C@@H]1CC2=CC(=O)CC[C@]2(C)[C@H]2CC[C@@]3(C)[C@@H](CC[C@@]34CCC(=O)O4)[C@H]12` [SPIRONOLACTONE] showed an Inhibition index of 0.4829.

`CN(C)[C@@H]1C(O)=C(C(N)=O)C(=O)[C@@]2(O)C(O)=C3C(=O)c4c(O)cccc4[C@@](C)(O)[C@H]3C[C@@H]12.Cl` [TETRACYCLINE HYDROCHLORIDE] gave an Inhibition index of -0.0001993.

`COc1cccc(N(C)C(=S)Oc2ccc3c(c2)CCCC3)n1` [LIRANAFTATE] returned an Inhibition index of 0.6869.

Consider `CCC1(c2cccc(O)c2)CCCCN(C)C1.Cl` (stereo not given) [MEPTAZINOL HYDROCHLORIDE], for which the Inhibition index is 1.137.

`CC(C)NNC(=O)c1ccncc1.O=P(O)(O)O` [IPRONIAZID PHOSPHATE] showed an Inhibition index of 0.02671.
